# From PubChem
# RBX1-CUL1 inh: inhibitors of human ROC1-CUL1 ubiquitin ligase activity; E3 ubiquitin-protein ligase RBX1 (Homo sapiens) + Cullin-1 (Homo sapiens), P62877+Q13616; in vitro K48 di-Ub FRET, acceptor:donor ratio, 45 min; inhibition, % at 10 µM; hit rate 0.6% among 140,000; in the data active = inhibition above about 25%
# Starred values were filed as active, the others as inactive. Many of the other results were omitted from the sample, so hits are more common in it than they were.
SMILES,RBX1-CUL1 inh
N#CC(C#N)=C/C=C(/Cl)c1ccccc1,11
O=C1Nc2ccccc2C(=O)C1Sc1ccccc1 (stereo not drawn),0
O=C1/C(=C\c2ccc(-c3ccc(Cl)c(Cl)c3)o2)SC(=Nc2ccccc2)N1Cc1ccco1,1
Nc1ccc(Sc2ccc(N3C(=O)c4ccc(N)cc4C3=O)cc2)cc1,-4
CC(=O)C1CCCN(C(=O)Cn2c3c(n(C(C)C)c2=O)CNCC3)C1 (stereo not drawn),2
O=C1NN(c2cccc(F)c2)C(=O)/C1=C/c1ccc(-c2ccc(Cl)cc2)o1,5
CCOc1ccc(N=C2S/C(=C\c3cc(Cl)c(OCC(=O)O)c(OC)c3)C(=O)N2CC)cc1,94*
O=C1C(=Nc2ccc(Cl)c(Cl)c2)CC(=NS(=O)(=O)c2ccc(Cl)cc2)c2ccccc21,-15
O=c1oc2c(cc(NS(=O)(=O)c3ccc4ccccc4c3)c3ccccc32)s1,12
O=C1NN(c2ccc(Cl)c(Cl)c2)C(=O)/C1=C/c1cc2c(cc1[N+](=O)[O-])OCO2,64*
COc1ccccc1N(CC(=O)Nc1ccccc1C(F)(F)F)S(=O)(=O)c1ccccc1,-2
CCOC(=O)C1=C(C)N=c2s/c(=C\c3ccc(O)c(Br)c3)c(=O)n2C1c1ccc(OC)cc1 (stereo not drawn),35*
O=C(CCc1nnc(-c2ccc3c(c2)OCO3)o1)N1CCCCCCC1,-6
CC(=O)NC1(C(F)(F)F)C(=O)N=C2C1C(=O)NC(=O)N2c1ccc(F)cc1 (stereo not drawn),4
CC(=O)N=C1C(=O)c2c(NC(C)=O)cccc2C(=O)C1Br (stereo not drawn),60*
O=C(O)CCCCCN1C(=O)/C(=C2\SC(=S)N(CCCCCC(=O)O)C2=O)SC1=S,65*
Cc1cc(C)cc(-n2c(C)c(C)n3c4c(=O)n(C)c(=O)n(C)c4nc23)c1,4
Cc1ccc(NC(=O)CN2C(=O)S/C(=C\c3ccc(N4CCOCC4)cc3C)C2=O)c(C)c1,-7
CCOC(=O)c1cccc(NC(=O)C(C)CC)c1 (stereo not drawn),-12
CC1=NN(c2ccc(C)c(C)c2)C(=O)/C1=C\c1ccc(-c2ccc(S(=O)(=O)c3nccs3)cc2)o1,11
COC12C=CC(CC1)C1C(=O)c3cccc(O)c3C(=O)C12 (stereo not drawn),1
O=C(c1ccc2n[nH]nc2c1)N1CCOC(CCCc2ccccc2)C1 (stereo not drawn),-4
Cc1cc(CSc2ccccc2)ccc1NS(=O)(=O)c1ccc2c(c1)OCCO2,5
O=C(c1ccccc1[N+](=O)[O-])N1CCc2ccccc21,5
O=C(O)CSc1cc(NS(=O)(=O)c2ccccc2)c2ccccc2c1O,37*
SMILES,RBX1-CUL1 inh
Cc1ccc(-c2cn3c(n2)sc2cc(C(=O)NCCCN4CCCCCC4)ccc23)cc1,39*
CCOC(=O)c1cc(NC(=O)c2sc3nc(C)cc(COC)c3c2N)ccc1Cl,-1
O=C1S/C(=C\c2cc(Cl)c(O)c(Cl)c2)C(=O)N1c1cccc(Cl)c1,5
COc1ccc(N2CC(C(=O)NC3CCCC3)CC2=O)c(OC)c1 (stereo not drawn),4
COc1ccc(C2C3=C(N=c4s/c(=C/c5ccc(O)c([N+](=O)[O-])c5)c(=O)n42)c2ccccc2CC3)cc1 (stereo not drawn),44*
COc1ccc(OC)c(C(=O)O)c1N,5
O=C1CC(=O)c2sc3nc(-c4ccccc4)ccc3c2N1,1
COc1ccc(N=CC2C(=O)Oc3ccccc3C2=O)cc1 (stereo not drawn),0
CCCOc1ccccc1/C=C1/C(=O)NN(c2ccc(I)cc2)C1=O,10
COCC(C)NC(=O)c1ccc(N2CCOCC2)cc1 (stereo not drawn),8
CCc1noc(C)c1C(=O)NC1CCN(CC)CC1,3
COCCC(=O)N1CCCC(CNC(=O)c2cccc3ccccc23)C1 (stereo not drawn),3
O=C(NCCO)c1ccc(Br)cc1Br,2
CC1(C)OC(=O)C(=Cc2ccc(Nc3cc(C(F)(F)F)cc(C(F)(F)F)c3)o2)C(=O)O1,88*
O=C1C(=O)/C(=C/c2ccccc2)CCC/C1=C/c1ccccc1,-1
CCc1[nH]nc2c1C(c1ccc(N3CCCC3)cc1)C(C#N)C(=N)O2 (stereo not drawn),6
COc1cc(C)c(CC2=NC(=S)N(c3ccc(Cl)cc3)C2=O)cc1C(C)C,8
Clc1ccc(-c2noc(CN3CCCC(OCc4cccnc4)C3)n2)cc1 (stereo not drawn),9
COc1ccc(C(=O)N2CCC(N3CCCC(C(=O)NC4CC4)C3)CC2)o1 (stereo not drawn),-1
Cc1cc(C=C2C(=O)c3ccccc3C2=O)ccc1N1CCCC1,11
CC1=CC(=Cc2c(O)n(-c3cccc(Cl)c3Cl)c(=S)[nH]c2=O)C(C)=N1,93*
CCCCn1c(=N)c(C(N)=S)cc2c(=O)n3cccc(C)c3nc21,10
Cc1ccc(N2NC(=O)/C(=C/c3ccc(-c4ccc(S(=O)(=O)Nc5nccs5)cc4)o3)C2=O)cc1,72*
CCC(C)NS(=O)(=O)c1ccc(OC)c(C(=O)O)c1 (stereo not drawn),-1
Cn1nccc1C(=O)C#Cc1ccccc1,62*
SMILES,RBX1-CUL1 inh
CC1(C)CC(=O)/C(=C\c2ccccc2)C(C)(C)N1,25*
O=S(=O)(Cc1ccccc1)NCC1CCCN(Cc2cccc3cccnc23)C1 (stereo not drawn),-5
O=c1cnn(C2OC(O)C(O)C2CO)c(=O)[nH]1 (stereo not drawn),14
CN(C)/C=C(\C(=O)c1ccc(F)c(F)c1)c1nnnn1-c1ccc(Cl)cc1,-1
CC(C)/C=C/CN1CC[C@@H](N2CCN(C)CC2)[C@H](O)C1,-11
Cc1cc(C)c2c(=O)[nH]c(SCC(=O)c3ccc(O)c(O)c3)nc2n1,4
CS(=O)(=O)c1ccccc1C(=O)O,4
CCOc1cc(/C=C2\SC(=Nc3ccc(Cl)cc3)NC2=O)cc(Cl)c1OCC(=O)O,96*
CC1CC(C)CN(C(=O)c2cc(-c3ccc(C(C)C)cc3)nc3ccc(Br)cc23)C1 (stereo not drawn),-13
CCOC(=O)C1=C(C)N=c2s/c(=C/c3ccsc3)c(=O)n2C1c1ccc(OC)cc1 (stereo not drawn),2
COc1ccc(Cl)cc1C(=O)Nc1ccc(Cl)cc1C(=O)O,3
COc1cc(CC2=NC(=O)N(CC(=O)Nc3ccc(F)cc3)C2=O)ccc1OC(C)C(=O)O (stereo not drawn),4
O=c1/c(=C\c2cccs2)sc2n1C(c1cccc(F)c1)C1=C(N=2)c2ccccc2CC1 (stereo not drawn),2
N#CC1=c2s/c(=C/c3cccc(C(F)(F)F)c3)c(=O)n2C(=N)C(C#N)C1c1cccc(C(F)(F)F)c1 (stereo not drawn),-2
Cc1c(C(=O)O)cccc1-c1ccc(/C=C2\SC(=O)N(CC(=O)Nc3ccc4c(c3)OCO4)C2=O)o1,26*
COc1cc(/C=C2/C(=O)NN(c3ccccc3)C2=O)cc(Br)c1OC(C)=O,-1
Cc1cn2c3c(=O)n(Cc4ccccc4F)c(=O)n(C)c3nc2n1CCCO,12
O=C(O)CN1C(=O)/C(=C/c2ccccc2C(F)(F)F)SC1=S,-1
CCOc1cc(/C=C2/C(=O)NC(=O)N(C(C)(C)C)C2=O)ccc1O,1
CC1CN(C(=O)/C=C/c2ccc(F)cc2)C(C)CN1C(=O)/C=C/c1ccc(F)cc1 (stereo not drawn),-2
CN(C)CCCC1c2ccccc2Sc2ccc(Cl)cc2C1O (stereo not drawn),2
CC(=O)N1/C(=C/c2ccccc2O)C(=O)c2cc(Br)ccc21,7
